From ChEMBL document CHEMBL3988442, “University of Dundee, Small-Polar-MMV Screening Library” (2021)
For some of these results: Potency and affinity values are given separately.

Assays:
Parameters in all cases: scale not given: direction of the effect not stated beside the values
[1] = target: Protein translocase subunit SecA (Escherichia coli (strain K12)) (UniProt P10408); assay: Assay to Identify E. coli SecA ATPase Inhibitors; assay type: functional; details: 30 µM
[2] = target: T1, Ubiquitin-activating enzyme e1, putative (Leishmania donovani (strain BPK282A1)) (UniProt E9BSI1); assay: Leishmania donovani Ubiquitin Activating Enzyme (LdE1); assay type: functional; details: 30 µM
T1 sequence (whole entry): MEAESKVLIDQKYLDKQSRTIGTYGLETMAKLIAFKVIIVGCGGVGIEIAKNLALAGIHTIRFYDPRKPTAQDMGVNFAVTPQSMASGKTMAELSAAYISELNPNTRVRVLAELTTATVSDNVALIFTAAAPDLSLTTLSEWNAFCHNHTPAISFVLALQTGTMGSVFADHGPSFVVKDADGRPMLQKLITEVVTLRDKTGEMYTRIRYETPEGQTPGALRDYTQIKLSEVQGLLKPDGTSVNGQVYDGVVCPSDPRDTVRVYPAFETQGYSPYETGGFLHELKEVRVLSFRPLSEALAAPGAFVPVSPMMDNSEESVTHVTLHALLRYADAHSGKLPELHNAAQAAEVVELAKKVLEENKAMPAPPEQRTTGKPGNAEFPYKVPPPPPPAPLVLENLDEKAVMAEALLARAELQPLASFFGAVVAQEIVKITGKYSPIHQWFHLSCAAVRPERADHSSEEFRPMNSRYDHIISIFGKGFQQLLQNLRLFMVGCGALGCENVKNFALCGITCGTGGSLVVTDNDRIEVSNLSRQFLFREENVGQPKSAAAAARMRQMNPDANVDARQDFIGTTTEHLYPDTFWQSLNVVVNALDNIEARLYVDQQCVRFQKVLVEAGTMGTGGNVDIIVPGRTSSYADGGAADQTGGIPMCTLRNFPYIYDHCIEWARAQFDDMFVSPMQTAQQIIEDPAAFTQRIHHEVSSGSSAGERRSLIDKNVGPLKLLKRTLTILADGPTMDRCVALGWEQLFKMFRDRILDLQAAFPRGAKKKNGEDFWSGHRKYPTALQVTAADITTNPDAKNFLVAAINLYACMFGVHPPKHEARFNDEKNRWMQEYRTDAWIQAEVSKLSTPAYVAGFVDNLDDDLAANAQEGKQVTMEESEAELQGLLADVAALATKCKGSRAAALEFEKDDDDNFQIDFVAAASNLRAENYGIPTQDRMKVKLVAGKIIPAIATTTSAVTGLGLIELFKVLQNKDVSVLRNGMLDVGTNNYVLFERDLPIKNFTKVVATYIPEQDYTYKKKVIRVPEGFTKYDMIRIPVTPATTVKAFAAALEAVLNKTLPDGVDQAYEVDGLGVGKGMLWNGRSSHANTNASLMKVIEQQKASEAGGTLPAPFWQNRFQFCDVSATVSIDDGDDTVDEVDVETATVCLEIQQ

[3] = target: AMP-activated protein kinase, AMPK (Homo sapiens) (UniProt P54646+O43741+P54619+Q9UGJ0+Q9Y478+Q13131+Q9UGI9); assay: AMP-dependent Kinase enzyme assay. An in vitro enzyme assay that detects ADP turnover that is directly proportional to AMPK activity. This uses naive AMPK that is activated during the assay with MK-8722; assay type: functional; details: 30 µM
[4] = target: Sialic acid-binding Ig-like lectin 9 (Homo sapiens) (UniProt Q9Y336); assay: Hs-Siglec9 ALPHAscreen SOP 20170721; details: 10 µM
Trypanosoma cruzi = assay: Trypanosoma cruzi phosphomannomutase and mannose-1-phosphate guanylyltransferase assay; assay type: functional; details: 10 µM
[5] = target: T2, Arginase-2, mitochondrial (Homo sapiens) (UniProt P78540); assay: in vitro enzyme assay to detect the production of urea directly proportional to the activity of Arginase II; assay type: functional; details: 33.3 µM; further: in the data most compounds retested in dose-response had high values
T2 sequence (whole entry): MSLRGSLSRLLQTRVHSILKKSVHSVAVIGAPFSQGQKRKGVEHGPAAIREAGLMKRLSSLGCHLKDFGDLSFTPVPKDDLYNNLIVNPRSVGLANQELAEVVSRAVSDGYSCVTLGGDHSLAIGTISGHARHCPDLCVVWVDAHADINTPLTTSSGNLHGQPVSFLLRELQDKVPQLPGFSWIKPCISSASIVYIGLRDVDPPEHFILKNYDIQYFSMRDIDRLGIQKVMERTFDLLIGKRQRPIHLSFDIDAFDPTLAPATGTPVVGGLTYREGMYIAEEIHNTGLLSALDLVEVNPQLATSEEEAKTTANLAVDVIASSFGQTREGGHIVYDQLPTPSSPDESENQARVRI

[6] = target: T3, Proteasome subunit beta (Trypanosoma cruzi) (UniProt O96673); assay: Trypanosoma cruzi proteasome chymotrypsin-like activity (TcProtChymo) assay.; further: in the data most compounds retested in dose-response had high values; assay type: functional; details: 9.37 µM
T3 sequence (whole entry): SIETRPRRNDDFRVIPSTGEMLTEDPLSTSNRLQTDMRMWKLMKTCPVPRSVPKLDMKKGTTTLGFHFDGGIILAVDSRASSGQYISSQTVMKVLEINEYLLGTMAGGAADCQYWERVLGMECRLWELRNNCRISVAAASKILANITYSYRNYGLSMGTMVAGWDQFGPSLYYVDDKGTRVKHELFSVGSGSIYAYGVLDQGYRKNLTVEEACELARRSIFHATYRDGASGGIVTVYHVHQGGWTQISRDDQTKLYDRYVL

Homo sapiens = organism: Homo sapiens; assay: To identify inhibition of the IFN signalling (Jak-Stat) pathway via expression of an eGFP reporter gene under the control of an IFN-stimulated response element (ISRE) containing MxA promoter.; assay type: functional; details: 30 µM
[7] = target: T4, Tyrosyl-tRNA synthetase, putative (Trypanosoma cruzi (strain CL Brener)) (UniProt Q4DSP6); assay: Trypanosoma cruzi tyrosyl tRNA synthetase (TcYRS) _High Tyrosine SOP; assay type: functional; details: 30 µM; further: in the data most compounds retested in dose-response had high values
T4 sequence (whole entry): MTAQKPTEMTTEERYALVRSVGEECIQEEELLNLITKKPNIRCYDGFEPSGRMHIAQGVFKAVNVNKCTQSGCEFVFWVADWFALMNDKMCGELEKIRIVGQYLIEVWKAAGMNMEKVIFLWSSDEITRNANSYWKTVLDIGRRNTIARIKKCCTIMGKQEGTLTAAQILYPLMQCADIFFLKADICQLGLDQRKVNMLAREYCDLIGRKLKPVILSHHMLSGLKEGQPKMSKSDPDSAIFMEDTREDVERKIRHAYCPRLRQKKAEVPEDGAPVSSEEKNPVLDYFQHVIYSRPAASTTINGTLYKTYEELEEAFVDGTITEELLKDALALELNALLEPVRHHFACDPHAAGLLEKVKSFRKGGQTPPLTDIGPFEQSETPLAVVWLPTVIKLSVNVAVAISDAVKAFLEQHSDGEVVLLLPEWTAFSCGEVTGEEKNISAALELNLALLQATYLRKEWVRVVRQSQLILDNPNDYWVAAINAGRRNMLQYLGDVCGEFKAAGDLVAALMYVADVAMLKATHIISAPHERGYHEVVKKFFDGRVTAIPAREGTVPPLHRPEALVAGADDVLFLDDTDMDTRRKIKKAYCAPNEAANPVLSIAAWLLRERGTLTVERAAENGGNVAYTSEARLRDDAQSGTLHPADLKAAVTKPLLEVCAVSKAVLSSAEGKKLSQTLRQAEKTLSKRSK

[8] = target: T4, Tyrosyl-tRNA synthetase, putative (Trypanosoma cruzi (strain CL Brener)); assay: Trypanosoma cruzi tyrosyl tRNA synthetase (TcYRS) SOP; assay type: functional; details: 30 µM
[9] = target: Chromo domain-containing protein 1 (Saccharomyces cerevisiae (strain ATCC 204508 / S288c) (Baker's yeast)) (UniProt P32657); assay: ScCHD-1 Enzyme Inhibition Assay; assay type: functional; details: 30 µM; further: in the data most compounds retested in dose-response had high values
Chromo domain-containing protein 1 (Saccharomyces cerevisiae (strain ATCC 204508 / S288c) (Baker's yeast)), sequence (P32657 whole entry, the tested form may be a part): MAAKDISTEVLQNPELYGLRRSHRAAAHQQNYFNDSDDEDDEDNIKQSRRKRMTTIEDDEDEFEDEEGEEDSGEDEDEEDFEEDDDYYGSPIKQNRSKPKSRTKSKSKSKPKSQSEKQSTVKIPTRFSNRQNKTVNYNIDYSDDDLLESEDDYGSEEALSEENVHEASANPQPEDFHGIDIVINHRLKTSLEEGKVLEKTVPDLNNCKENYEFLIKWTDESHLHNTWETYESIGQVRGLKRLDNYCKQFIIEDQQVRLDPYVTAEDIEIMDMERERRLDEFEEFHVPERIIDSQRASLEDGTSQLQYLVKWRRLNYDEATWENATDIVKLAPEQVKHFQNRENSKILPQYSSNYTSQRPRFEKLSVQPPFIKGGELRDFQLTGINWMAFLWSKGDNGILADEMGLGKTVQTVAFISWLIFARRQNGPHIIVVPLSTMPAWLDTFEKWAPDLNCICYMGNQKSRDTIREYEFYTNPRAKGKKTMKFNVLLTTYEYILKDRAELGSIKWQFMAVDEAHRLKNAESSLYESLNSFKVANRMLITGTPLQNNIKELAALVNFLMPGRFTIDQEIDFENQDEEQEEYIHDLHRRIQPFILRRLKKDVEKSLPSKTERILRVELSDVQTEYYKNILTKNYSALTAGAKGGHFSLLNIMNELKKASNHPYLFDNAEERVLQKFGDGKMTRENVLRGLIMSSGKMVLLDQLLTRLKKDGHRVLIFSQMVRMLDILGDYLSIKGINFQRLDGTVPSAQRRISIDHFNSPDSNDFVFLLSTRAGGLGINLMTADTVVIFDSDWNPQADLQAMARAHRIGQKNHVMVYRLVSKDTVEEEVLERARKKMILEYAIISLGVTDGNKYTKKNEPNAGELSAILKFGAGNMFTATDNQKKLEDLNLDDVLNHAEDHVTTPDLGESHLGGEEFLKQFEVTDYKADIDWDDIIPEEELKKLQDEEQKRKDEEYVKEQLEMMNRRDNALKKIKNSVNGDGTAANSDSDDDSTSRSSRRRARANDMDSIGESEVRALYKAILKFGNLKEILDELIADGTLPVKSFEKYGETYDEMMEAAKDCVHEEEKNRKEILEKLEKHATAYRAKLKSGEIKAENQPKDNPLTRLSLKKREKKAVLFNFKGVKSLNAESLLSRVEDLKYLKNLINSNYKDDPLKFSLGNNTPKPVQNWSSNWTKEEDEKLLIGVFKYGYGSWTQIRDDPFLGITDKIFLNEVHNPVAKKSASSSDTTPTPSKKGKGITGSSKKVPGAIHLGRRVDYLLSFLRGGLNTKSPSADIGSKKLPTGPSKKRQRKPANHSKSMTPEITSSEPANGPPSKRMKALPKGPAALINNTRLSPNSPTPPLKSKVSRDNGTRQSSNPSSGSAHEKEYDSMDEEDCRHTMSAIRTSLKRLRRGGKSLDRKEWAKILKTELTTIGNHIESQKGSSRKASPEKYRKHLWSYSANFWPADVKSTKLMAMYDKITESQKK

Sialic acid-binding Ig-like lectin 9 (Homo sapiens), sequence (Q9Y336 whole entry): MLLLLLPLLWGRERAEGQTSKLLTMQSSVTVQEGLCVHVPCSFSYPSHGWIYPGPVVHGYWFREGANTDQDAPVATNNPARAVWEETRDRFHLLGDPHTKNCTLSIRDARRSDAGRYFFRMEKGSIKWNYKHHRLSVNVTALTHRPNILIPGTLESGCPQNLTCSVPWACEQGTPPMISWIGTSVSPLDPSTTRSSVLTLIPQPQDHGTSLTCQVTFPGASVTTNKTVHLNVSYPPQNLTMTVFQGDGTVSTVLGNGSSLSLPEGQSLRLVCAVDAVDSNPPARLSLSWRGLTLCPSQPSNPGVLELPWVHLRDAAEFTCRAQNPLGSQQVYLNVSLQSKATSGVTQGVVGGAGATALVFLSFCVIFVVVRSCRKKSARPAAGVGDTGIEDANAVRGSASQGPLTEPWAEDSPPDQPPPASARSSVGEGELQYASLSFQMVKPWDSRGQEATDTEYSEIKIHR
Protein translocase subunit SecA (Escherichia coli (strain K12)), sequence (P10408 whole entry): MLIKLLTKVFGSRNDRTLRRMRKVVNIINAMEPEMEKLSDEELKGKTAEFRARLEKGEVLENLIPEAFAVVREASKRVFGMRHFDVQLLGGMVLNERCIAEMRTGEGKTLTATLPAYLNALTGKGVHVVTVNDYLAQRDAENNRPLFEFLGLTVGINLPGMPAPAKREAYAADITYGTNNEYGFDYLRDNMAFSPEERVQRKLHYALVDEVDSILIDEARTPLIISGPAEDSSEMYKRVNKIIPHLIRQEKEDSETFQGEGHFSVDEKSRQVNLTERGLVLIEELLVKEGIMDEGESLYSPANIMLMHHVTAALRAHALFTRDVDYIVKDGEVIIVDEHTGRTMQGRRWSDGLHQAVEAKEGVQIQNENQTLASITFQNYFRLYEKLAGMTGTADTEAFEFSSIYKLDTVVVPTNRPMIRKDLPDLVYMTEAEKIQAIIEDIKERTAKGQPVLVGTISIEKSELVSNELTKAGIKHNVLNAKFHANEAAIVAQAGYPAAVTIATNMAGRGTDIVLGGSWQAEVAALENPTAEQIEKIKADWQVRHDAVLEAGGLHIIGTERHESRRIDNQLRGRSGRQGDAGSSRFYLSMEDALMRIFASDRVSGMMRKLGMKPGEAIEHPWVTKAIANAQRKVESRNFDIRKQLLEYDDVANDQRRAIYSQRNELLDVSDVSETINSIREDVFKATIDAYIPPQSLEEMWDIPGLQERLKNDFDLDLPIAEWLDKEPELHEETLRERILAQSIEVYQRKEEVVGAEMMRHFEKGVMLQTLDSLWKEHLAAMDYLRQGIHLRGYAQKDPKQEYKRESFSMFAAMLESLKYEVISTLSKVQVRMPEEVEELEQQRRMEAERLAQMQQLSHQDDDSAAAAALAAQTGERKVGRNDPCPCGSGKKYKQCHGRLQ

SMILES | Percent Effect [1] [%] | Percent Effect [2] [%] | Percent Effect [3] [%] | Percent Effect [4] [%] | Percent Effect (Trypanosoma cruzi) [%] | Percent Effect [5] [%] | Percent Effect [6] [%] | Percent Effect (Homo sapiens) [%] | Percent Effect [7] [%] | Percent Effect [8] [%] | Percent Effect [9] [%]
CC(O)CN1CCN(C(=O)c2ccc(Cn3cccc3)cc2)CC1 (stereo not given) | -2.39 | 13.5 | -8.63 | -2.4 | -3.49 | -6.81 | 17.8 | 6.79 | 10.3 | 25.9 | -2.47
CCc1nc(C2CCCN2Cc2nc(C3CC3)no2)no1 (stereo not given) | -0.343 | 2.6 | -1.94 | 16.2 | 2.65 | -12.4 | 9.15 | -6.21 | 0 | 1.24 | -6.42
CC(O)CN1CCN(Cc2csc(-c3ncccn3)n2)CC1 (stereo not given) | 1.21 | 7.89 | -3.51 | -8.16 | -3.02 | 3.55 | 24.6 | 16.8 | 5.32 | 15.6 | -4.73
NC(=O)C1CCN(C(=O)Cn2nc(-c3ccccc3)oc2=O)C1 (stereo not given) | -4.97 | 7.79 | 1.04 | 8.76 | 2.46 | -13.8 | 8.82 | -30.7 | 2.15 | 13.6 | -0.676
COc1ccc(Br)c(C(=O)NCC2CCN(S(=O)(=O)C3CC3)CC2)c1 | -4.34 | 19.2 | -7.39 | 14 | 6.07 | -3.18 | 19.5 | 20.3 | 4.3 | 17.5 | -9.38
Cc1cn2c(n1)CCC(NC(=O)c1ccc(CS(C)(=O)=O)cc1)C2 (stereo not given) | -7.39 | 13.2 | -4.52 | 4.15 | 7.71 | -3.06 | 4.68 | -9.1 | 5.39 | 12.2 | -9.28
CN(CCn1nc2ccccn2c1=O)CC(=O)N1CCCC1 | -5.53 | 0 | 6.84 | 5.95 | -6.33 | 3.55 | 11.6 | 15.5 | 3.19 | 2.6 | 29.3
CCC1c2cccn2CCN1C(=O)c1ccc2nonc2c1 (stereo not given) | -6.68 | -1.39 | -3.32 | -10.2 | -3.79 | 0 | 11.6 | -4.01 | 3.16 | -2.56 | 2.02
COc1cccc(CN2CCCC2c2c(C)nn(C)c2C)c1 (stereo not given) | -1.8 | -2.53 | -4.49 | 11.6 | 0.661 | 0.38 | -1.72 | -9.36 | 5.42 | -1.27 | -3.67
CN1CCN(Cc2nc3ccccc3[nH]2)[C@H]2CS(=O)(=O)C[C@H]21 | -1.9 | 8.11 | -2.29 | -1.77 | -1.07 | -1.24 | 13.1 | 5.83 | 10.8 | 18.5 | -2.69
COc1cc(CNC(=O)NCc2c(C)cc(C)[nH]c2=O)ccc1C | -6.17 | 7.89 | -0.139 | 4.36 | 5.64 | 1.15 | 11.9 | 6.94 | 2.45 | 12.2 | -9.57
N#Cc1ccnc(N2CCN(C(=O)NC3CCS(=O)(=O)C3)CC2)c1 (stereo not given) | -2.8 | 16.2 | -36.1 | 7.69 | -0.464 | -0.185 | 9.87 | 14.6 | 7.92 | 23.2 | -5.46
CCN(CC)c1ccc(C(=O)N(C)Cc2c(C)noc2C)cn1 | -4.04 | 10.5 | -4.84 | -2.69 | -7 | 10.1 | -5.84 | 10.8 | 3.45 | 11.1 | -1.15
Cn1c(Cn2ccnc2)nnc1C1CCN(C(=O)C2(C)CC2)CC1 | -1.61 | 11 | -0.77 | 4.51 | -2.98 | -4.39 | 21 | 17 | 5.21 | 18.5 | -5.12
Cc1ccc(C(O)CNC(=O)NCc2nc(C)cs2)cc1 (stereo not given) | -1.18 | 5.41 | 2.46 | 3.69 | -6.56 | 1.43 | 12.9 | 5.94 | 2.65 | 12.2 | -3.85
O=c1oc(-c2cccs2)nn1CC(O)c1ccc(F)cc1 (stereo not given) | -3.82 | 0 | -2.3 | 3.88 | 3.41 | -1.04 | 13.9 | 18.7 | 6.01 | 18.5 | -5.35
CCN(CC)Cc1ccc(C(=O)N2CCN(CC(C)O)CC2)cc1 (stereo not given) | -4.12 | 0 | -3.46 | 8.13 | -0.472 | -2.81 | -4.5 | -2.61 | 4.43 | 1.24 | 0.847
CCn1ccnc1CN1CCOC(CNc2cccnn2)C1 (stereo not given) | -0.964 | 18.2 | -6.06 | 5.48 | 1.5 | 2.85 | 16.4 | 17.5 | 4.85 | 19.5 | -8.74
Cn1cccc1CN1CCC2(CCCN(C(=O)c3cnccn3)C2)C1 (stereo not given) | 0.875 | 7.79 | -0.756 | -13.7 | -10.8 | 11 | 14.4 | 29.7 | -2.12 | -1.28 | -9.31
COc1cccc(NC(=O)N(CCO)Cc2ccsc2)c1 | -3.38 | -6.94 | 1.15 | -5.41 | -4.96 | -4.42 | 12.3 | 11.8 | 3.16 | 5.13 | -4.52
